Assay outcomes deposited in PubChem BioAssay by several laboratories.
Mtb hypoxia rep – inhibitors of hypoxia-regulated fluorescent reporter in Mycobacterium tuberculosis. 300,000 compounds, 0.1% hits. M. tuberculosis hypoxia-regulated fluorescent reporter, fluorescence. fluorescence inhibition, % (test concentration not listed); in the data active = fluorescence inhibition mostly above about 23%, no sharp cut-off; inactive = mostly below about 17%
Mtb FBA inh – inhibits M. tuberculosis FBA enzyme | P9WQA3 | purified M. tuberculosis FBA, fluorescence read-out | inhibition, % at 1 µM | 360,000 compounds, 2.3% hits | AID 588726; in the data active = inhibition above about 27%
Target sequence (P9WQA3 whole entry, looked up): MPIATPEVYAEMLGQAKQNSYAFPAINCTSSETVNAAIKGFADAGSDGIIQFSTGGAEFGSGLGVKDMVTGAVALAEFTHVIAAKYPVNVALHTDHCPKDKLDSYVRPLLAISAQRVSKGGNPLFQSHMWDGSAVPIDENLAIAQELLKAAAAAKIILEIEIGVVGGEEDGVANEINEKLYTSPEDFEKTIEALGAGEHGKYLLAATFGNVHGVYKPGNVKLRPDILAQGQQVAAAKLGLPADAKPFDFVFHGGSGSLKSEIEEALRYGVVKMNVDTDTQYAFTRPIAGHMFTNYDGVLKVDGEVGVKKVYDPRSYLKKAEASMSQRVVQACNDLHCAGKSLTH
GDH-TPI counter – inhibits GDH-TPI coupling enzymes, artifact for Mtb FBA screen | 360,000 compounds, 1.2% hits | GDH-TPI coupled enzyme counterscreen, NADH absorbance | inhibition, % at 4.8 µM | AID 588335; in the data active = inhibition above about 30%
Yp Topo-I inh – Y. pestis Topo-I inhibition via cleavage products | Y. pestis Topo-I cleavage product accumulation, plate reader | activity, % at 10 µM | 360,000 compounds, 0.064% hits; in the data active = activity above about 50%, passing the limit was not always enough
PrP 5UTR inh – inhibition of PrP 5' UTR reporter expression; cell-based PrP 5' UTR mRNA reporter, plate reader; inhibition, % (concentration not given with the values); 340,000 compounds, 0.35% hits; AID 488862; in the data active = inhibition above about 52%
PrPC TRFRET – cell surface PrPC inhibition, primary TR-FRET screen; P04156; TR-FRET read-out; inhibition, % at 13.8 µM; 370,000 compounds, 0.43% hits; AID 720596; in the data active = inhibition above about 24%
A number is an active result; 0 = inactive; - = no result shown; + = active, no number. In the library only some 3.8% were active in any assay of this set; here they are far more common.

SMILES | Mtb hypoxia rep | Mtb FBA inh | GDH-TPI counter | Yp Topo-I inh | PrP 5UTR inh | PrPC TRFRET
O=C(Nc1cccc2ccccc12)ON=C1CCCCC1 | 0 | 116 | 0 | 0 | - | 0
CNC(=O)c1cc2c(=O)n3cc(C)ccc3nc2n(C(C)C)c1=N | 0 | + | 0 | 0 | 0 | 0
CN(C)S(=O)(=O)n1cnc(C2c3c(ncn3Cc3ccccc3)CC3COC(=O)C32)c1 (stereo not drawn) | 0 | - | - | - | - | -
Cc1coc2cc3oc(=O)c(CC(=O)N4C[C@H]5C[C@@H](C4)c4cccc(=O)n4C5)c(C)c3cc12 | - | 0 | 0 | 0 | 0 | 0
COC(=O)Nc1ccc2ccc3c(NC(=O)OC)ccc4ccc1c2c43 | 0 | + | 43.9 | 0 | 0 | 0
CCCCC(CCCCl)C(=O)Nc1ccccc1 (stereo not drawn) | 0 | 0 | 0 | 0 | 0 | 0
CCOC(=O)c1[nH]c2cc3c(cc2c1NC(=O)CN1CCN(CCO)CC1)OCO3 | 0 | 130 | 46 | 0 | 0 | 0
COc1ccc(C2CC(=O)C=C(c3c(OC)cccc3OC)C2)cc1 (stereo not drawn) | 0 | - | - | - | - | -
COC(=O)c1cc2c(=O)c3ccccc3oc2nc1C | 0 | 0 | 0 | 0 | 0 | 0
CCCCCn1c(=NC(=O)c2cccnc2)c(C#N)cc2c(=O)n3cccc(C)c3nc21 | 0 | 116 | 0 | 0 | 0 | 0
O=c1/c(=C\c2ccc(F)cc2)sc2n1CCCN=2 | - | 0 | 33 | 0 | 0 | 0
Cc1ccc(N2C(=O)C3CCCN3C2=S)cc1Cl (stereo not drawn) | 0 | 151.9 | 0 | 0 | 0 | 0
Cc1ccc(S(=O)(=O)CCC(=O)Oc2ccc3c(C)cc(=O)oc3c2)cc1 | 0 | + | 0 | 0 | 0 | 0
COc1ccc(OCC(O)CNC(=O)c2cccc3c2C(=O)c2ccc(Cl)cc2S3(=O)=O)cc1 (stereo not drawn) | 0 | - | - | - | - | -
CCn1c(O)c(C2=NCCCC2)c2ccccc21 | - | 0 | 35.8 | 0 | 0 | 0
COc1cc(/C=C(/C#N)C(=O)NC(C)c2ccccc2)cc(OC)c1O (stereo not drawn) | 0 | 0 | 0 | 0 | 0 | 0
C=C1C(=O)[C@@]23[C@H](O)C[C@@H]4C(C)(C)CC[C@H](O)[C@]4(C)[C@@H]2C[C@H](O)[C@@H]1[C@H]3O | - | 0 | 0 | 0 | 0 | 25.3
CC(C)(C)OC(=O)NC(C(=O)OC(C)(C)C)c1ccc2c(c1)OCO2 (stereo not drawn) | 0 | - | - | - | - | -
Cc1cc(=O)[nH]c2cc(O)ccc12 | 0 | + | 0 | 0 | 0 | 0
Cc1ccc(-n2nc3c(n2)C(=NO)CCC3=NO)cc1 | 0 | - | - | - | - | -
C=COC(=O)c1sc2nc(C)cc(C)c2c1N | 0 | 134 | 0 | 0 | 0 | 0
N#Cc1c(-c2ccc(Cl)cc2)c(C#N)c(=O)n(N)c1N | 0 | 0 | 32.7 | 0 | 0 | 0
Cc1ccccc1NC(=O)COC(=O)c1cc(S(=O)(=O)N2CCOCC2)ccc1C | 32.5 | 0 | 0 | 0 | 0 | 0
COc1ccc(C(=O)NN=Cc2ccc(OC)c(COc3ccccc3Br)c2)c(OC)c1 | 0 | - | - | - | - | -
CC(C)n1c(=O)c2ccccc2n1Cc1cn(Cc2cccs2)nn1 | - | 152.3 | - | - | - | 0
SMILES | Mtb hypoxia rep | Mtb FBA inh | GDH-TPI counter | Yp Topo-I inh | PrP 5UTR inh | PrPC TRFRET
Cc1ccc(-c2cc(-c3ccccc3)cc(-c3ccccc3)[n+]2-c2ccccc2)cc1 | - | 0 | 0 | 0 | 0 | 27
COc1ccc(C2C3C(=O)N(C(C)(C)C)C(=O)C3[C@]3(Cc4ccccc4)C(=O)N(c4cccc(Br)c4)C(=O)N23)cc1 (stereo partly drawn) | 0 | - | - | - | - | -
COc1cccc(/C=C2\Oc3cc(OCC(=O)N4CCCCC4)ccc3C2=O)c1OC | 0 | 0 | 39.1 | 0 | 0 | 0
CCCCN1CC(Cc2ccccc2)C(CC(=O)Nc2ccccc2)C1=O (stereo not drawn) | 0 | - | - | - | - | -
C=C(C)CSc1nc2nc(C)c(Br)cc2[nH]1 | 0 | 0 | 36.4 | 0 | 0 | 0
CCc1ccccc1NC(=O)NC(C(=O)O)C(C)CC (stereo not drawn) | 0 | - | - | - | - | -
COc1cccc(-c2cc(C(F)(F)F)c(C#N)c(=O)[nH]2)c1 | 0 | + | 0 | 0 | 0 | 0
N#CCc1ccc(-c2cccc3nccn23)cc1 | - | + | 0 | 0 | - | 0
Brc1c(-c2ccc3c(c2)OCO3)nc2ncccn12 | - | 0 | 0 | 0 | 0 | 0
CCCCN(CC)CCCNC(=O)c1cc2c(-c3ccc(OC)c(OC)c3)nn(C)c2s1 | 0 | 0 | 0 | 0 | 0 | 0
COc1cccc(/C=N/Nc2ccnc(=O)[nH]2)c1O | - | 0 | 35.7 | 0 | - | 0
CCCOc1ccc(-c2c(C(=O)NN=Cc3ccc(C)cc3)nnn2-c2nonc2N)cc1 | 0 | - | - | - | - | -
CCc1cc(=O)oc2cc(C)c(CN3CCCC3)c(O)c12 | 0 | 0 | 0 | 0 | 0 | 0
COc1ccccc1C1C(c2cccc(C)c2)=NN(c2ccccc2)C1C(=O)N1CCOC1=O (stereo not drawn) | 0 | - | - | - | - | -
COc1ccc2c(CC(=O)NCc3ccc4c(c3)OCO4)coc2c1 | 0 | 0 | 0 | 0 | 0 | 0
CC(=O)/C(=N\Nc1ccc(C)cc1)N1CCOCC1 | - | 0 | 31 | 0 | 0 | 0
Cc1cc(=O)oc2cc(OC(=O)C3CCN(C(=O)c4ccc(F)cc4)CC3)ccc12 | 0 | 148.3 | 0 | 0 | 0 | 0
CC(=NNC(=O)c1ccccc1)c1ccc(NC(=O)c2cccs2)cc1 | 0 | - | - | - | - | -
CC(=O)Nc1ccc(S(=O)(=O)NCc2ccc3[nH]c(C)cc3c2)cc1 | 0 | 0 | 0 | 0 | 0 | 0
CC(C)(C)C1CCc2c(sc(NC(=O)CSc3ncn[nH]3)c2C#N)C1 (stereo not drawn) | 0 | 0 | 0 | 0 | 0 | 0
CCCCCc1c(-c2ccccc2OC)ncn1CCc1ccccc1OC | - | - | - | - | - | 0
COc1ccc(Nc2cc(C)nc3ccc(OC)cc23)cc1 | 0 | 0 | 34 | 0 | 0 | 0
O=C1NC(c2cccs2)Nc2ccccc21 (stereo not drawn) | - | 0 | 0 | 0 | 0 | 0
CC(NC(=O)c1nc[nH]c1C(=O)NC(CCCCN)C(=O)OC(C)(C)C)C(=O)OCc1ccccc1 (stereo not drawn) | 0 | - | - | - | - | -
COc1ccc(N(CC(=O)NN=Cc2cccnc2)S(=O)(=O)c2ccc(C)cc2)cc1OC | 0 | - | - | - | - | -
SMILES | Mtb hypoxia rep | Mtb FBA inh | GDH-TPI counter | Yp Topo-I inh | PrP 5UTR inh | PrPC TRFRET
Cc1ccc(S(=O)(=O)NCC(=O)NN=Cc2ccc(Cl)cc2Cl)cc1 | 0 | - | - | - | - | -
COc1ccc(OC)c(C=NNC(=O)C(=O)N2CCCC2)c1 | 0 | - | - | - | - | -
O=C(O)c1ccccc1NC(=O)c1cc2ccccc2oc1=O | 0 | 0 | 50.4 | 0 | 0 | 0
COCCCNC(=O)c1cc2c(=O)n3cccc(C)c3nc2n(C(C)C)c1=N | - | + | 0 | 0 | 0 | 0
O=C(CN1C(=O)NC2(CCCCC2)C1=O)Oc1ccc2ccc(=O)oc2c1 | 0 | + | 0 | 0 | 0 | 0
COc1ccc(CCNC(=O)c2cc3c(=O)n4cccc(C)c4nc3s2)cc1OC | 0 | 0 | 0 | 0 | 0 | 0
COc1cc(/C=N/NC(=O)c2sc(N)c(C#N)c2C)cc(Br)c1O | - | 0 | 38 | 0 | 0 | 0
COc1ccccc1OCCOc1ccc(C=Nn2cnnc2)cc1 | 0 | - | - | - | - | -
COc1ccc(/C=N/Nc2nc(-c3cccnc3)nc3ccccc23)cc1OC | - | 0 | 0 | 0 | 0 | 0
